Results on 13 compounds are retold here after PubChem BioAssay (NCATS).

The structures appear in SMILES notation. Several values for one entry are separate records, joined by “and”; a condition that tells them apart may be missing. Equal entries are not always repeated. Inconclusive results are not listed. Some structures have more than one record in an assay (separate samples or runs), and their calls can disagree. Activity calls are given as the source filed them. Unless noted, calls follow the shape of the dose curve; as a rule, active = well fitted curve in the direction sought with a large enough effect; inconclusive = small, poorly fitted or top-dose-only effect, or another doubt; inactive = no such curve, though single readings can be large; an effect the other way counts as inactive or inconclusive.

Assay [1] can be described thus: qHTS Screen of the MIPE 4.0 Collection Against Ewings Sarcoma (RDES) (AID 1259252). Also: nearly all actives have a fitted effect of over 35% in size. Also: potency is read from the fitted curve at half-maximal effect. The following applies: RD-ES Ewing sarcoma viability, CellTiter-Glo, 48 h; series mostly up to 45.8 µM. In a few lines:
(§1)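 Cells plated in serum-containing RPMI (5% FBS) and treated with compound dilutions for 48 h. Readout luminescent viability; normalization relied on vehicle (no inhibition) and media-only columns (full inhibition).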

The nature of assay [2]: qHTS Screen of the MIPE 4.0 Collection Against Ewings Sarcoma (TC71) (AID 1259253). Also: potency is read from the fitted curve at half-maximal effect; nearly all actives have a fitted effect of over 40% in size. The following applies: TC71 Ewing sarcoma viability, CellTiter-Glo, 48 h; series mostly up to 45.8 µM. In a few lines: as §1
For orientation: qHTS replaces the single test concentration by a dilution series.

A short description of assay [3]: qHTS Screen of the MIPE 4.0 Collection Against Ewings Sarcoma (EW8) (AID 1259255). Also: potency is read from the fitted curve at half-maximal effect; nearly all actives have a fitted effect of over 35% in size. The note with it: EW8 Ewing sarcoma viability, CellTiter-Glo, 48 h; series mostly up to 45.8 µM. In a few lines: as §1
The nature of assay [4]: qHTS Screen of the MIPE 4.0 Collection Against Ewings Sarcoma (TC32) (AID 1259256). Also: potency is read from the fitted curve at half-maximal effect; nearly all actives have a fitted effect of over 45% in size. The note with it: TC32 Ewing sarcoma viability, CellTiter-Glo, 48 h; series mostly up to 45.8 µM. The procedure, abridged: as §1
Assay [5] can be described thus: Identifying Small Molecule Inhibitors of Pancreatic Cancer Stem Cells (A2780, Spheroid) (AID 1259357). Also: potency is read from the fitted curve at half-maximal effect.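 Also: spheroids pre-formed over 14 days in stem cell medium on hydrogel; compound exposure lasted 48 h before the ATP luminescence read.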 The note with it: Potency: A2780 spheroid viability; series mostly up to 46.1 µM. The procedure, abridged: (§2)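 Adherent (2D) versus sphere (3D) formats; spheres generated 14 d in SCM beforehand. Compound transferred by pin tool after 4 h, 48 h incubation, CellTiter-Glo endpoint.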

A short description of assay [6]: Identifying Small Molecule Inhibitors of Pancreatic Cancer Stem Cells (A278, Adherent) (AID 1259361).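 Also: viability read after 48 h compound exposure; nearly all actives have a fitted effect of over 35% in size.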 The following applies: series mostly up to 46.1 µM. In a few lines:
(§3)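 Pre-formed 14-day tumor spheroids or adherent cells dosed and incubated 48 h, 37C, 5% CO2. Viability assessed by CellTiter-Glo.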

A short description of assay [7]: P-glycoprotein substrates identified in KB-8-5-11 adenocarcinoma cell line, qHTS therapeutic library screen (AID 1346987). Also: nearly all actives have a fitted effect of over 65% in size. Also: potency is read from the fitted curve at half-maximal effect. The following applies: KB-8-5-11 (P-gp overexpressing) viability, CellTiter-Glo, 72 h; series mostly up to 44.5 µM. The procedure, abridged:
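Human cervical adenocarcinoma KB-8-5-11 cells, selected in colchicine to over-express P-gp and assayed without it, were exposed for 72 h to titrated compounds. An ATP-based luminescent viability signal gave AC50.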

In assay [8] the target is Atrial natriuretic peptide receptor 1 (Homo sapiens) (UniProt P16066). The assay can be described thus: Natriuretic polypeptide receptor (hNpr1) antagonism - Pilot screen (AID 1347049; calls by dose curve;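 also: HEK293 cells with hNpr1 and GloSensor cGMP luciferase stimulated by 0.1 nM hNppA; agonist-evoked cGMP luminescence read 20 min after hNppA addition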). The note with it: hNpr1 cells, antagonist mode cGMP read-out; series mostly up to 57.5 µM. The procedure, abridged:
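Receptor antagonism read as cGMP-dependent luminescence in hNpr1/pGS-40F HEK293 cells: pre-read after 30 min compound exposure, post-read 20 min after hNppA agonist at 0.1 nM final, all at room temperature, protected from light; A-71915 titration as control.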

The target in assay [9] is Atrial natriuretic peptide receptor 2 (Homo sapiens) (UniProt P20594). The assay can be described thus: Natriuretic polypeptide receptor (hNpr2) antagonism - Pilot subtype selectivity assay (AID 1347050; calls by dose curve). The following applies: NPR2-expressing cells, cGMP antagonist-mode read-out; series mostly up to 38.3 µM. In a few lines:
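Antagonist mode: compounds (LOPAC1280, seven 1:5 dilutions) added 30 min before 1 nM hNppC stimulation of hNpr2-HEK293 cGMP-sensor cells; luminescence read before and 20 min after agonist at ambient temperature.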

Assay [10] can be described thus: NS1 protein of Zika virus - qHTS assay to identify small molecule inhibitors in human HEK 293 cells (AID 1347053). Also: nearly all actives have a fitted effect of over 55% in size. Also: potency is read from the fitted curve at half-maximal effect. The note with it: HEK293 ZIKV MR766 infection, NS1 TR-FRET, 24 h; series mostly up to 46.1 µM. In a few lines: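 Readout was TR-FRET using paired anti-NS1 antibodies after 24 h infection of HEK 293 cells with ZIKV MR766 (MOI = 0.5). Compound preceded virus by 1 h; reduced signal reflects lower NS1 expression.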

Assay [11] in a line: P-glycoprotein substrates identified in KB-3-1 adenocarcinoma cell line, qHTS therapeutic library screen (AID 1346986). Also: nearly all actives have a fitted effect of over 60% in size.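 Also: potency is read from the fitted curve at half-maximal effect; potency is for cytotoxicity meaning loss of cell viability.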 The following applies: KB-3-1 parental cells viability, CellTiter-Glo, 72 h; series mostly up to 44.5 µM. The procedure, abridged: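 Dose-response cytotoxicity, KB-3-1 vs P-gp-high KB-8-5-11, no colchicine in assay medium. Read: CellTiter-Glo at 72 h.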
A short description of assay [12]: Identifying Small Molecule Inhibitors of Pancreatic Cancer Stem Cells (SN12C, Adherent) (AID 1259358).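 Also: potency is read from the fitted curve at half-maximal effect; cell survival measured after 48 h of compound exposure.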 The following applies: viability/growth inhibition; series mostly up to 46.1 µM. The procedure, abridged: as §3
A short description of assay [13]: Identifying Small Molecule Inhibitors of Pancreatic Cancer Stem Cells (Panc1, Spheroid) (AID 1259359).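 Also: potency is read from the fitted curve at half-maximal effect; compound exposure lasted 48 h before reading.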 The note with it: Panc1 spheroid cancer stem cell viability; series mostly up to 46.1 µM. In a few lines: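 Endpoint: ATP-based luminescence, 48 h drug exposure. Bortezomib at 9.2 uM final as full-kill control; DMSO vehicle as negative control; activity normalized between vehicle and cell-free wells.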

Assay [14] in a line: Identifying Small Molecule Inhibitors of Pancreatic Cancer Stem Cells (SN12C, Spheroid) (AID 1259360). Also: potency is read from the fitted curve at half-maximal effect. The note with it: Potency: SN12C spheroid viability; series mostly up to 46.1 µM. The procedure, abridged:
as §2

Assay [15] is described as follows: Identifying Small Molecule Inhibitors of Pancreatic Cancer Stem Cells (Panc1, Adherent) (AID 1259362). Also: potency is read from the fitted curve at half-maximal effect. The following applies: Potency: viability; series mostly up to 46.1 µM. The procedure, abridged: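 Viability is scored by CellTiter-Glo luminescence 48 h after dosing, expressed as percent activity against vehicle and no-cell references. Spheroid formats rely on cells cultured 14 days in stem cell media beforehand.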

Atrial natriuretic peptide receptor 2 (Homo sapiens), sequence (P20594 whole entry, looked up): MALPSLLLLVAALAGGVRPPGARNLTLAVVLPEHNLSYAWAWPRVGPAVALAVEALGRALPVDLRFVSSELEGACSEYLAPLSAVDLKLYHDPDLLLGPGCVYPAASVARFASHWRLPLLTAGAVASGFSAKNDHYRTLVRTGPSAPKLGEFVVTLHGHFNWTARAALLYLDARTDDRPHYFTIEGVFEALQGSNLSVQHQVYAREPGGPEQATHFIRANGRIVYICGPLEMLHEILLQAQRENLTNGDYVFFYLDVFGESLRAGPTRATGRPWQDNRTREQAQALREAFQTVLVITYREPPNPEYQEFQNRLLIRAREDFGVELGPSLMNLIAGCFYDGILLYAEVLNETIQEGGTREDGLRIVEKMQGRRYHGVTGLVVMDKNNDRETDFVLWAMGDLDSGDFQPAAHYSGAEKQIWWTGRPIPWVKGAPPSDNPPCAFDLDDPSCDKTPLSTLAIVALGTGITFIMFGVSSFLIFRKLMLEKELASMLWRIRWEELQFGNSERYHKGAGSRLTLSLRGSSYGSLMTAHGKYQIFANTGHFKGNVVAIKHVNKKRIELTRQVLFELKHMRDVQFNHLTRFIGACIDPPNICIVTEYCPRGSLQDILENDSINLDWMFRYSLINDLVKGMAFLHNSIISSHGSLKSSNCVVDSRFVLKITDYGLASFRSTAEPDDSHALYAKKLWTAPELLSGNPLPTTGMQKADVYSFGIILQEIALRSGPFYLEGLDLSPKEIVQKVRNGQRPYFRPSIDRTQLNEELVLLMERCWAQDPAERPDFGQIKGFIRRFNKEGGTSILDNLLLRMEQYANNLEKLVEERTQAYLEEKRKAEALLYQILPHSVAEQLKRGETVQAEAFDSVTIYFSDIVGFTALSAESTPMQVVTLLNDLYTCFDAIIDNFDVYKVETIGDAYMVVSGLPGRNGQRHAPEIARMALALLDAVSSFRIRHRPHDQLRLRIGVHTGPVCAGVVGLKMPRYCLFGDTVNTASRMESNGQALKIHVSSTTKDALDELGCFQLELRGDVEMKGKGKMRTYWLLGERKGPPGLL
Atrial natriuretic peptide receptor 1 (Homo sapiens), sequence (P16066 whole entry, looked up): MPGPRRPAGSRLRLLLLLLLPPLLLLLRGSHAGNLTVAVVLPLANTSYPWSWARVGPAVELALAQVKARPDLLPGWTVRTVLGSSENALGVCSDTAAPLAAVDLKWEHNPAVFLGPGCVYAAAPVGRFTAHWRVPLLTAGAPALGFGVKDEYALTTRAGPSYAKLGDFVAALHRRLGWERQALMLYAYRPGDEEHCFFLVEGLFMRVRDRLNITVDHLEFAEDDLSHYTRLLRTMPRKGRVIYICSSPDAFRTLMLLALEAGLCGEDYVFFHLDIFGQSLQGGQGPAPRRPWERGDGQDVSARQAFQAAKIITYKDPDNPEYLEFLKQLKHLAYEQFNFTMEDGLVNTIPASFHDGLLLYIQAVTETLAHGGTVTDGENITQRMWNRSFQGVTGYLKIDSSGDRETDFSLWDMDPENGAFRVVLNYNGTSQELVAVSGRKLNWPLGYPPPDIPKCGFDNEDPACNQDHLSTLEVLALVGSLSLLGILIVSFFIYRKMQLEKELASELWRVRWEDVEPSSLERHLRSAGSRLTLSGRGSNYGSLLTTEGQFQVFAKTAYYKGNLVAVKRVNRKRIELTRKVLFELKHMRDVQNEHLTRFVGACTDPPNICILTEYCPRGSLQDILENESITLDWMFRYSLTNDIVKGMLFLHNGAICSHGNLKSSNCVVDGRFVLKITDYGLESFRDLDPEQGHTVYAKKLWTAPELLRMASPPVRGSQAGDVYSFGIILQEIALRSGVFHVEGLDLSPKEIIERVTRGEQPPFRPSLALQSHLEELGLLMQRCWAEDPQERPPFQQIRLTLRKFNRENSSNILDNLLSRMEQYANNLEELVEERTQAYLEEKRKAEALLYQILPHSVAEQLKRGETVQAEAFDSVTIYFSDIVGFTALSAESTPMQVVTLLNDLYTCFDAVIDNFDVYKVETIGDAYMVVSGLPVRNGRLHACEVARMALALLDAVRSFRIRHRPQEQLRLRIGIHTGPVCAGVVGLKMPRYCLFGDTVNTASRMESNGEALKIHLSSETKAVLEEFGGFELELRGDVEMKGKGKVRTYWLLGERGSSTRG

`CC[C@H](CO)Nc1nc(NCc2ccccc2)c2ncn(C(C)C)c2n1`: the Potency in [1] is 16.6 µM (active); in [2] it was 20.9 µM (active); in assay [3] it was 29.6 µM (active); in assay [4], 20.9 µM (active); in [5], 20.9 µM (active); in assay [7], 18.7 µM (active). Also, in [6], the IC50 (viability decrease) is 18.7 µM (active). Moreover, the Potency entry in assay [8] and in [10] was “inactive” in each case. In assay [9], the outcome was inactive.
With `N#CCNC(=O)c1ccc(-c2ccnc(Nc3ccc(N4CCOCC4)cc3)n2)cc1`, the Potency in assay [1] is 11.8 µM (active); in [2] it was 4.69 µM (active); in [3], 13.2 µM (active); in assay [4], 16.6 µM (active); in assay [5] it was 20.9 µM (active); in [11], 3.66 µM (active). The Potency in assay [7] is 8.33 µM (active) and 5.8 µM (active). In addition, the IC50 (viability decrease) in assay [6] was 13.2 µM (active).
Regarding `Cc1[nH]nc2ccc(-c3cncc(OC[C@@H](N)Cc4ccccc4)c3)cc12`, the Potency was 2.09 µM (active) in [1]; 1.48 µM (active) in [2]; 0.833 µM (active) in [3]; 2.96 µM (active) in assay [4]; 7.43 µM (active) in assay [12]; 9.35 µM (active) in [13]. Besides, the Potency in assay [14] is 18.7 µM (active); in [7], 2.35 µM (active) and 1.16 µM (active); in assay [10], 8.33 µM (active). In assay [6], the IC50 (viability decrease) was 0.935 µM (active).
As for `CCN(CC)CCCCNc1ncc2cc(-c3cc(OC)cc(OC)c3)c(NC(=O)NC(C)(C)C)nc2n1`, the Potency in [1] is 20.9 µM (active); in assay [2] it was 16.6 µM (active); in [3], 18.7 µM (active); in assay [4], 16.6 µM (active); in assay [12], 14.8 µM (active); in assay [13], 18.7 µM (active). For the same compound, the Potency in [11] is 23.1 µM (active). Also, the IC50 (viability decrease) in assay [6] was 5.26 µM (active).
Regarding `Cc1cnc(-c2cnc(NCCNc3ccc(C#N)cn3)nc2-c2ccc(Cl)cc2Cl)[nH]1`, the Potency was 8.33 µM (active) in assay [1], 11.8 µM (active) in assay [2], 16.6 µM (active) in [3] and 11.8 µM (active) in assay [4]. The Potency entry in [5], in [14], in [7] and in [10] was “inactive” throughout.
For the compound `CCN1CCN(Cc2ccc(-c3cc4c(N[C@H](C)c5ccccc5)ncnc4[nH]3)cc2)CC1`, the Potency entry in assay [1] and in assay [7] was “inactive” throughout. Besides, the Potency in assay [2] is 0.0053 µM (active); in [3], 0.0332 µM (active); in assay [4], 0.0148 µM (active); in assay [12], 23.5 µM (active).
Consider `C=C1C(=CC=C2CCCC3(C)[C@@H]([C@H](C)C=CC=CC(O)(CC)CC)CC[C@@H]23)C[C@@H](O)C[C@@H]1O` (some centres not stated), for which the Potency is 18.7 µM (active) in assay [1]; 18.7 µM (active) in assay [2]; 23.5 µM (active) in [3]; 20.9 µM (active) in [4]; 18.7 µM (active) in assay [14]. Moreover, the Potency entry in [11], in [7] and in assay [10] was “inactive” each time.
Turning to `CNc1nccc(-c2cccnc2Oc2cc(C(=O)Nc3cccc(C(F)(F)F)c3)ccc2C)n1`, the Potency in [1] was 4.18 µM (active); in assay [2] it was 16.6 µM (active); in [3], 18.7 µM (active); in assay [4], 16.6 µM (active); in assay [14], 18.7 µM (active); in assay [7], “inactive and 16.4 µM (active)”. Further, the Potency entry in assay [11] was “inactive”.
Turning to `Cc1ccc(C(=O)Nc2cccc(C(F)(F)F)c2)cc1-c1ccc2nc(NCCN3CCOCC3)ncc2c1`, the Potency in assay [1] was 14.8 µM (active); in assay [2], 14.8 µM (active); in assay [3], 14.8 µM (active); in [4] it was 11.8 µM (active); in assay [15], 11.8 µM (active); in [11], 8.2 µM (active). Besides, in assay [7], the Potency was 16.6 µM (active) and 11.6 µM (active). For the same compound, the IC50 (viability decrease) in assay [6] was 2.64 µM (active).
Turning to `C=CC(=O)Nc1cccc(Oc2nc(Nc3ccc(N4CCN(C)CC4)cc3OC)ncc2Cl)c1`, the Potency in assay [1] is 0.0187 µM (active); in assay [2] it was 0.0074 µM (active); in [3], 0.0209 µM (active); in assay [4], 0.0148 µM (active); in assay [12] it was 23.5 µM (active); in assay [7], “inactive and 20.6 µM (active)”. Moreover, the Potency in [10] was 33.2 µM (active).
For `Cc1cc(Nc2cc(N3CCN(C)CC3)nc(Sc3ccc(NC(=O)C4CC4)cc3)n2)n[nH]1`, the Potency is 3.72 µM (active) in assay [1]; 6.62 µM (active) in assay [2]; 0.296 µM (active) in [3]; 1.18 µM (active) in [4]; 0.231 µM (active) in [11]; 9.35 µM (active) in assay [10]. Besides, in assay [14], the Potency result was “inactive”.
Turning to `COc1cc(OC2CCN(C)CC2)ccc1Nc1ncc2c(n1)n(C1CCCC1)c(=O)n2C`, the Potency in assay [1] was 9.35 µM (active); in [2], 4.69 µM (active); in [3], 7.43 µM (active); in assay [4], 4.69 µM (active); in assay [14] it was 20.9 µM (active); in assay [15], 2.96 µM (active). Besides, the Potency in assay [7] was 3.72 µM (active).
`CC(C)(C)OC(=O)Nc1ccc(-c2cc(C(=O)NCCCCCCC(=O)NO)no2)cc1`: the Potency in assay [1] is 2.09 µM (active); in assay [2] it was 2.96 µM (active); in [3], 1.32 µM (active); in assay [4], 1.66 µM (active); in [14], 16.6 µM (active); in assay [7], 8.33 µM (active). For the same compound, the Potency in [10] was 26.4 µM (active). Moreover, the IC50 (viability decrease) in [6] is 2.35 µM (active).
